{"source": "PubChem BioAssay (EPA / NIEHS)", "note": "Inconclusive results are not listed. Active and inactive are the calls of the source. The calls were made as follows: active = hit-call score of the fitted dose curve at least 0.9, where 1 is the maximum; inconclusive = response in the unintended direction; inactive = score below 0.9."}
{"target": "Cellular tumor antigen p53 (Homo sapiens) (UniProt P04637)", "sequence (P04637 whole entry, looked up)": "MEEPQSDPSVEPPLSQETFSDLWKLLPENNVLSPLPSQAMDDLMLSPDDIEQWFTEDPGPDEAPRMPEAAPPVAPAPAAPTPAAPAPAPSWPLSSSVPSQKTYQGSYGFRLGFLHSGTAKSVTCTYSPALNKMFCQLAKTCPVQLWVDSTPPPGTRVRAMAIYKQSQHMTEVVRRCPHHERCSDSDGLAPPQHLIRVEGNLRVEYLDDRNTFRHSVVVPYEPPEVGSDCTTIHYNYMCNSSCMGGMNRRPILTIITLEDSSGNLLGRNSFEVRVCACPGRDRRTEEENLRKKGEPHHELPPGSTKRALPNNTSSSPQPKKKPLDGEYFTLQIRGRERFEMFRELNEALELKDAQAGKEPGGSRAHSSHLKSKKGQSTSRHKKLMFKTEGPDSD", "assay": "TOX21_p53_BLA_p5_ratio: Tox21 HCT-116 p53 Agonism Beta-lactamase Assay, Ratio, Phase 5 (AID 2283599)", "summary_of_the_method": "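HCT-116 p53-bla cells (4000/well) plated 5 h, dosed with compound (217-fold DMSO dilution) for 16 h at 37 C; CCF4-AM substrate 2 h at room temperature. Activity is the 460/530 nm emission ratio (405 nm excitation), fitted in gain-of-signal direction versus DMSO.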"}
{"compound": "CC(Cl)COP(=O)(OCC(C)Cl)OCC(C)Cl", "note": "(stereo not drawn)", "outcome": "inactive"}
{"compound": "COc1cc(C)ccc1O", "outcome": "inactive"}
{"compound": "Cc1ccccc1CCO", "outcome": "inactive"}
{"compound": "Cc1ccc(S(=O)(=O)N=C=O)cc1", "outcome": "inactive"}
{"compound": "NNS(=O)(=O)c1ccc(Oc2ccc(S(=O)(=O)NN)cc2)cc1", "outcome": "inactive"}
{"compound": "CC1CCC(C(C)(C)S)C(=O)C1", "note": "(stereo not drawn)", "outcome": "inactive"}
{"compound": "CCCCCC(=O)OCC", "outcome": "inactive"}
{"compound": "CC1=CC=C(C(C)C)CC1", "outcome": "inactive"}
{"compound": "CC(=O)C(C)C", "outcome": "inactive"}
{"compound": "Cc1cc(C)n(CO)n1", "outcome": "inactive"}
{"compound": "NC(=O)Nc1ccccc1", "outcome": "inactive"}
{"compound": "C=CC(C)(O)CC/C=C(\\C)CC", "note": "(stereo not drawn)", "outcome": "inactive"}
{"compound": "Nc1ccc(C(=O)OCCCOC(=O)c2ccc(N)cc2)cc1", "outcome": "inactive"}
{"compound": "CC(C)CCCCCOC(=O)CS", "outcome": "inactive"}
{"compound": "CC(=O)OCCc1ccccc1", "outcome": "inactive"}
{"compound": "C=CCCCCCCCCC=O", "outcome": "inactive"}
{"compound": "CCCCCCCCCCCCC", "outcome": "inactive"}
{"compound": "CCCC1CCCC(=O)O1", "note": "(stereo not drawn)", "outcome": "inactive"}
{"test_system": "not listed separately", "assay": "TOX21_p53_BLA_p5_viability: Viability Assessment in the Tox21 HCT-116 p53 Agonism Beta-lactamase Assay, Phase 5 (AID 2283600)", "summary_of_the_method": "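HCT-116 p53 beta-lactamase reporter cells, 4000/well, were exposed to compound (pin transfer, 217-fold dilution) for 16 hours at 37C. Cellular ATP was read by CellTiter-Glo luminescence after 30 min at room temperature.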"}
{"compound": "C=CC(C)(CCC=C(C)C)OC(=O)C=Cc1ccccc1", "note": "(stereo not drawn)", "outcome": "inactive"}
{"compound": "COc1cc(C)ccc1O", "outcome": "inactive"}
{"compound": "Cc1ccc(S(=O)(=O)N=C=O)cc1", "outcome": "inactive"}
{"compound": "NNS(=O)(=O)c1ccc(Oc2ccc(S(=O)(=O)NN)cc2)cc1", "outcome": "inactive"}
{"compound": "CC1=CC=C(C(C)C)CC1", "outcome": "inactive"}
{"compound": "CC(=O)C(C)C", "outcome": "inactive"}
{"compound": "CCCCc1ccc(Cl)cc1", "outcome": "inactive"}
{"compound": "CCCCC(CC)COC(=O)/C=C/c1ccc(OC)cc1", "note": "(stereo not drawn)", "outcome": "inactive"}
{"compound": "COC(=O)c1ccccc1C", "outcome": "inactive"}
{"compound": "Cc1cc(C)n(CO)n1", "outcome": "inactive"}
{"compound": "CCc1occc(=O)c1O", "outcome": "inactive"}
{"compound": "CC(C)=CCl", "outcome": "inactive"}
{"compound": "Nc1ccc(C(=O)OCCCOC(=O)c2ccc(N)cc2)cc1", "outcome": "inactive"}
{"compound": "CC(C)CCCCCOC(=O)CS", "outcome": "inactive"}
{"compound": "CCCCCCCCCCCC(C)=O", "outcome": "inactive"}
{"compound": "CC(=O)OCCc1ccccc1", "outcome": "inactive"}
{"compound": "C=CCCCCCCCCC=O", "outcome": "inactive"}
{"compound": "CCCCCCCCCCCCC", "outcome": "inactive"}
{"compound": "CCCC1CCCC(=O)O1", "note": "(stereo not drawn)", "outcome": "inactive"}
{"target": "Cellular tumor antigen p53 (Homo sapiens) (UniProt P04637)", "assay": "TOX21_p53_BLA_p4_ratio: Tox21 HCT-116 p53 Agonism Beta-lactamase Assay, Ratio, Phase 4 (AID 2283601)", "summary_of_the_method": "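HCT-116 p53 beta-lactamase reporter cells (4000/well) preincubated 5 h, then compound (217-fold dilution of DMSO stock) for 16 h at 37C. CCF4-AM substrate added 2 h at room temperature; 460/530 nm emission ratio fitted upward versus DMSO.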"}
{"compound": "CCOC(=O)c1ccc(C)cc1", "outcome": "inactive"}
{"compound": "CC(CC=O)CC(C)(C)C", "note": "(stereo not drawn)", "outcome": "inactive"}
{"compound": "CC(C)c1cc(C(C)C)cc(C(C)C)c1", "outcome": "inactive"}
{"compound": "COc1cc(C)ccc1O", "outcome": "inactive"}
{"compound": "Cc1ccccc1CCO", "outcome": "inactive"}
{"compound": "Cc1ccc(S(=O)(=O)N=C=O)cc1", "outcome": "inactive"}
{"compound": "NNS(=O)(=O)c1ccc(Oc2ccc(S(=O)(=O)NN)cc2)cc1", "outcome": "inactive"}
{"compound": "CC1CCC(C(C)(C)S)C(=O)C1", "note": "(stereo not drawn)", "outcome": "inactive"}
{"compound": "CCCC(C)C(=O)OCC", "note": "(stereo not drawn)", "outcome": "inactive"}
{"compound": "CC1=NN(c2ccc(S(=O)(=O)O)cc2)C(=O)C1N=Nc1ccccc1", "note": "(stereo not drawn)", "outcome": "inactive"}
{"compound": "CC(=O)C(C)C", "outcome": "inactive"}
{"compound": "CCCCc1ccc(Cl)cc1", "outcome": "inactive"}
{"compound": "COC(=O)c1ccccc1C", "outcome": "inactive"}
{"compound": "Cc1cc(C)n(CO)n1", "outcome": "inactive"}
{"compound": "NC(=O)Nc1ccccc1", "outcome": "inactive"}
{"compound": "c1ccc2cnccc2c1", "outcome": "inactive"}
{"compound": "CC(C)=CCl", "outcome": "inactive"}
{"compound": "CCCCCCCCCCCC(C)=O", "outcome": "inactive"}
{"compound": "CC(=O)OCCc1ccccc1", "outcome": "inactive"}
{"compound": "CCCCCCCCCCCCC", "outcome": "inactive"}
{"compound": "CCCC1CCCC(=O)O1", "note": "(stereo not drawn)", "outcome": "inactive"}
